Screening data from PubChem.
SENP8 block-1: blocks human SENP8 cleavage of Nedd8 substrate; recombinant SENP8, Nedd8 substrate fluorescence; Q96LD8; 360,000 compounds, 0.64% hits; inhibition, % at 20 µM; AID 602440; in the data active = inhibition mostly above about 40%, no sharp cut-off; inactive = mostly below about 27%
SENP6 block: inhibitors of human SENP6 protease; AID 2599; Q9GZR1; 330,000 compounds, 1.8% hits; Recombinant SENP6 catalytic domain, aminoluciferin luminescence; inhibition, % at 10 µM;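 active = inhibition above about 50% at the single tested dose, limit read from the data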
Target sequence (Q9GZR1 628-1112 limits assumed): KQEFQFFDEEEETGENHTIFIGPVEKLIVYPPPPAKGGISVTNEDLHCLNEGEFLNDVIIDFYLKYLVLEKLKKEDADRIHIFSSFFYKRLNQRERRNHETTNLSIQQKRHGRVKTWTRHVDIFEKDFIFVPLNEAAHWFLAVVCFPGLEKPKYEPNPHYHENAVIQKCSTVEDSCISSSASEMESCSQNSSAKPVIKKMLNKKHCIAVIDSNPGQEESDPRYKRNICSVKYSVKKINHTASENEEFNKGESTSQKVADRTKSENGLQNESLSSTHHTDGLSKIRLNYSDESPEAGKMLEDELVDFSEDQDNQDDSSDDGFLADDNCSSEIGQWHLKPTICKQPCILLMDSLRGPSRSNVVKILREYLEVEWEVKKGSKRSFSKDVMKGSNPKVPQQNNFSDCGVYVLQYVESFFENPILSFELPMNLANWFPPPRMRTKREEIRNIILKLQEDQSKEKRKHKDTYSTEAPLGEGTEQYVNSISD
Platelet DG rel: platelet dense granule release activity; human platelet-rich plasma, SFLLRN dense granule ATP release, luminescence; inhibition, %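 (compounds screened at 7.5 µM in platelet-rich plasma)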; 300,000 compounds, 0.22% hits; AID 1663;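 active = mean replicate score, as percent of positive control, at or above 50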
SENP7 inh: blocks the human protease SENP7. Q9BQF6. recombinant SENP7, Z-RLRGG-aminoluciferin luminescence, 40 min. inhibition, % at 5 µM. 330,000 compounds, 1.5% hits. AID 434973;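 active = inhibition above about 50% at the single test dose, limit read from the data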
HSP90 inh: blocks HSP90-mediated luciferase refolding in reticulocyte lysate | Rabbit reticulocyte lysate, luciferase refolding luminescence, 3 h | inhibition, % at 5.6 µM | 290,000 compounds, 0.91% hits | AID 1789;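 active = inhibition above the screen-wide mean plus 3 SD, computed separately per campaign, cut at about 16% in these data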;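 note: inhibitors lower the luminescence because luciferase stays unfolded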
SENP8 block-2: SENP8 protease inhibition. purified SENP8, Z-RLRGG-aminoluciferin cleavage, luminescence. inhibition, % at 10 µM. 330,000 compounds, 1.2% hits. AID 2540; in the data active = inhibition above about 50%
SENP8 confirm: human SENP8 inhibition, confirmed; AID 488912; shares compounds with SENP7 inh; inhibition, % at 12.5 µM; Recombinant SENP8, Z-RLRGG-aminoluciferin luminescence, 60 min; 6,200 compounds, 40% hits;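 active = mean inhibition across replicates above about 50%, limit read from the data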
SENP6 confirm: confirmation of human SENP6 protease inhibitors | shares compounds with SENP7 inh | recombinant SENP6, Z-RLRGG-aminoluciferin luminescence | inhibition, % at 12.5 µM | 6,200 compounds, 58% hits | AID 488915
SENP7 conf: confirmation of human SENP7 protease inhibitors. 6,200 compounds, 69% hits. shares compounds with SENP7 inh. inhibition, % at 12.5 µM. recombinant SENP7, Z-RLRGG-aminoluciferin luminescence, 40 min
Casp3 SENP sel: caspase-3 inhibition (SENP selectivity assay); AID 488918; purified caspase-3, Z-DEVD-aminoluciferin luminescence, 60 min; shares compounds with SENP7 inh; inhibition, % at 12.5 µM; 6,200 compounds, 60% hits;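 active = mean inhibition above about 50%, limit read from the data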
Luc interf: interferes with luciferase luminescence in SENP counter-screen; AID 488919; 6,200 compounds, 39% hits; inhibition, % at 12.5 µM; shares compounds with SENP7 inh; Pre-incubated SENP8/Z-RLRGG-aminoluciferin, luciferase luminescence interference;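 active = mean inhibition above about 50% when retested at one dose, limit read from the data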
Hits are given with their value; - = inactive; . = not tested or not shown. Compounds with a hit are over-represented: about 2.8% of the library has one in this group of screens.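 Rule for the calls, unless noted: active = mean inhibition above about 50% in the one-dose retest (limit read from the data); inactive = the rest.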

SMILES	SENP8 block-1	SENP6 block	Platelet DG rel	SENP7 inh	HSP90 inh	SENP8 block-2	SENP8 confirm	SENP6 confirm	SENP7 conf	Casp3 SENP sel	Luc interf
CC(=O)Nc1ccc(-c2cc(N)n(-c3ccccc3)n2)cc1	-	55	-	58	-	-	-	-	78	80	62
CCCc1nc(SCC(=O)N2CCc3ccccc3C2)c2ccccc2n1	-	-	-	98	-	-	-	-	-	-	-
O=C(Nc1ccccc1)Nc1ccccc1Br	-	59	-	81	-	73	-	82	96	78	-
CC1(c2nc3ccccc3[nH]2)CCC2=Nc3ccccc3CN21 (stereo not given)	-	.	.	.	.	.	.	.	.	.	.
Cc1ccc(OCc2nc(-c3ccccc3)no2)cc1	-	56	-	-	-	-	-	-	65	-	-
Cc1ccc(NCc2ccco2)cc1C	-	-	-	-	-	-	.	.	.	.	.
CCOc1ccc2cc(C3CC(c4ccco4)=NN3S(C)(=O)=O)c(Cl)nc2c1 (stereo not given)	-	-	-	-	-	-	.	.	.	.	.
O=C(Nc1oc2ccc(Cl)cc2c(=O)c1-c1ccc(F)cc1)c1ccco1	-	-	-	-	-	-	.	.	.	.	.
CC(=O)OCC(=O)C1(O)CCC2C3CC(F)C4=CC(=O)CCC4(C)C3C(O)CC21C (stereo not given)	-	.	.	.	.	.	.	.	.	.	.
COc1ccc(CNC(=O)COc2ccc(Br)c(C)c2)cc1	-	-	-	-	-	-	.	.	.	.	.
Cc1cccc(-c2noc(CSc3ccccc3)n2)c1	-	-	-	-	-	-	.	.	.	.	.
Cc1cccc(/C=C2\CCC(=C3SCCCS3)C2=O)c1	-	91	-	92	-	93	-	-	-	-	-
O=C(Nc1ccc(OCc2ccccc2)cc1)c1ccccc1	-	-	-	66.6	-	-	-	-	-	-	-
COc1ccc(C(=O)NC(=O)Nc2cc(C)ccn2)cc1	-	83	-	-	22	79	78	78	94	92	68
CN(Cc1ccccc1)C(=O)COC(=O)CN1C(=O)c2ccccc2C1=O	-	-	.	-	.	-	.	.	.	.	.
O=C(CSc1nnc(CNC(=O)c2ccccc2F)o1)NC1CCCCC1	-	-	-	-	-	-	.	.	.	.	.
N#C/C(=N\Nc1ccc([N+](=O)[O-])cc1)C(N)=S	47	98	-	92	-	91	97	98	102	97	90
CCCCCCOC(=O)c1ccc(OC(=O)c2cccnc2)cc1	-	53	-	-	-	-	-	-	-	-	-
CN(Cc1cn(-c2ccccc2)nc1-c1ccc(F)cc1)C(=O)CCC(=O)O	-	-	-	-	-	-	.	.	.	.	.
CCOC(=O)CSC1=NC(=O)/C(=C/c2ccc(OC)cc2)S1	-	77	-	-	-	-	-	-	-	-	-
CCC(=O)Nc1nc(C)c(-c2csc(Nc3ccc(S(=O)(=O)Nc4cc(C)on4)cc3)n2)s1	.	.	.	.	-	.	.	.	.	.	.
COc1ccccc1Nc1nc(C)cs1	-	-	-	-	-	-	.	.	.	.	.
Nc1ccc(-c2cnc3ccccc3n2)cc1	-	62	-	62	.	55	59	55	86	75	61
COc1cc(OC)cc(-c2nc3ccccc3s2)c1	-	-	-	91.0	-	81.4	91.5	93.3	99.9	82.4	76.8
O=C1CC(N2CCN(Cc3ccc4c(c3)OCO4)CC2)C(=O)N1c1ccccc1 (stereo not given)	-	-	-	62	-	-	-	-	-	-	-
SMILES	SENP8 block-1	SENP6 block	Platelet DG rel	SENP7 inh	HSP90 inh	SENP8 block-2	SENP8 confirm	SENP6 confirm	SENP7 conf	Casp3 SENP sel	Luc interf
Cc1ccc(C2=NN(S(C)(=O)=O)C(c3ccc4c(c3)OCO4)C2)cc1 (stereo not given)	-	68	-	59	-	-	-	63	90	71	-
O[C@@H]1CN(CC2CCCCC2)[C@@H](c2ccccc2)C[C@H]1n1cc(-c2ccc(F)cc2)nn1	-	.	.	.	.	.	.	.	.	.	.
c1cncc(-c2nc3cc4ccccc4cc3[nH]2)c1	-	90	-	-	-	89	87	89	100	88	62
O=C(/C=C/c1ccc(OC2CSC2)cc1)c1ccccc1	-	-	-	55	-	54	-	-	-	-	-
CCNC(=S)NNC(=O)c1cc(-c2ccc(OC)cc2)nc2ccccc12	-	93	111	95	-	91	96	96	100	97	90
COc1ccc(-c2nc(-c3ccncc3)no2)cc1OC	-	-	-	-	-	-	.	.	.	.	.
N=c1oc2ccccc2cc1C(=O)Nc1cccc(F)c1	-	66	-	92	-	56	-	-	-	62	-
Cn1sc(NC(=O)c2cccc(Cl)c2)nc1=O	-	68.5	-	69.5	-	64.6	-	72.4	91.8	81.8	71.9
O=C(O)c1cccc(Nc2ncnc3sccc23)c1	-	91.1	-	86.4	-	79.5	91.8	90.6	100.3	63.6	88.3
O=C(O)c1cc(-c2ccc(O)cc2)nc2ccccc12	.	-	-	-	-	-	.	.	.	.	.
O=C(O)c1ccc(COc2ccccc2Cl)cc1	-	72	-	-	-	57	-	66	91	85	70
O=S1(=O)CC(N2CCN(CCO)CC2)CN1Cc1cn(Cc2ccccc2C(F)(F)F)nn1 (stereo not given)	-	.	.	.	.	.	.	.	.	.	.
NC(=O)c1ccc(-c2noc(-c3ccccc3F)n2)cc1	-	74	.	77	.	66	-	63	77	69	-
CCc1ccc(-c2nc(CCl)cs2)cc1	-	74	-	64	-	56	-	84	96	69	-
O=C1c2ccccc2C(=O)c2cc(S(=O)(=O)Nc3ccccc3)ccc21	-	-	-	-	-	-	.	.	.	.	.
Cc1cc(C)n(C(=O)/C=C/c2cccs2)n1	-	-	-	56.3	-	-	-	-	-	-	-
COc1ccc(N(CC(=O)NCC2CCCO2)C(=O)CCC(=O)Nc2cc(C)on2)cc1OC (stereo not given)	-	-	-	-	-	-	.	.	.	.	.
CCOc1ccccc1NC(=O)c1cc(=O)[nH]c2ccc(S(=O)(=O)N3CCOCC3)cc12	-	-	.	-	.	-	.	.	.	.	.
CC(c1ccccc1)N1C(=O)c2ccc(C(=O)Nc3ccc(Br)cc3C(=O)O)cc2C1=O (stereo not given)	-	-	-	-	-	-	.	.	.	.	.
